From PubChem BioAssay
A selection: hits, their analogues and other compounds. The true share with any hit is near 1.6%.
KCNQ2 pot = potentiators of rat KCNQ2 potassium channel. O88943. CHO-K1 KCNQ2, FluxOR thallium flux fluorescence; hits give high values. B-score at 10 µM. 310,000 tested, 0.54% active. AID 2239;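 active = fluorescence ratio B-score at least 3 SD of library B-scores, with initial fluorescence B-score within 3 of them, cut at about 5.3 in these data; same plate scores as AID 2156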;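 also: B-score of peak minus minimum over baseline fluorescence ratio after K+ and Tl+ stimulus; positive B-score means potentiation of KCNQ2 with more thallium influx and brighter signal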
Target sequence (O88943 whole entry, looked up): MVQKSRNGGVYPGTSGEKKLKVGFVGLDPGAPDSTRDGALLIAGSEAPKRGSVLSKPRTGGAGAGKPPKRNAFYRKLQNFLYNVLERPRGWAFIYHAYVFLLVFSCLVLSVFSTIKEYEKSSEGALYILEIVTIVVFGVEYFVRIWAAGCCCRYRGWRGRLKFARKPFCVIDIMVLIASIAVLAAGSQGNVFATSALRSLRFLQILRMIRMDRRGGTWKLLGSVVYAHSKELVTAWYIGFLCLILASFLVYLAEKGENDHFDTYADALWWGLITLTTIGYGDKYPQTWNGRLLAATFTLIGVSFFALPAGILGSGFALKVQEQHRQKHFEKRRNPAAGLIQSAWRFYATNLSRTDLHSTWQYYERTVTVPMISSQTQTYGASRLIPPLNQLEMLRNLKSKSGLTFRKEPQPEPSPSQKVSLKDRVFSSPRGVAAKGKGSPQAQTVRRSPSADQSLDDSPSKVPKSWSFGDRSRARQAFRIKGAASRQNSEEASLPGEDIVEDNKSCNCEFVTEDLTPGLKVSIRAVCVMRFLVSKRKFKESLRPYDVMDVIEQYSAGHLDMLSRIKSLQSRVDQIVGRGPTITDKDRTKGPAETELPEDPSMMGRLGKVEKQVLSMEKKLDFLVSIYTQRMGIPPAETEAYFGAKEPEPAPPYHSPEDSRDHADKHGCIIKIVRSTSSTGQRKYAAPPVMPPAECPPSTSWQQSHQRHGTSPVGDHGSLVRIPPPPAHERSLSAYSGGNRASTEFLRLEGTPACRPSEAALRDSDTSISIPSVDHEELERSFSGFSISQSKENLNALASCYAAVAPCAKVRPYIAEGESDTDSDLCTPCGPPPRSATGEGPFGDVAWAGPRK
KCNQ2 inh = blocks the rat KCNQ2 potassium channel; O88943; CHO-K1 KCNQ2, FluxOR thallium flux, 20 min; hits give low values; B-score at 10 µM; 310,000 tested, 1.1% active; AID 2156;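 active = fluorescence ratio B-score at most minus 3 library SDs, with starting brightness B-score within 2 library SDs, cut at about -5.5 in these data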
Of the large screens only hits and unclear results are named; the others gave an inactive call.

Cc1occc1C(=O)NC(C)c1ccc2c(c1)OCO2 (stereo not drawn)	none (no result: KCNQ2 pot)
COc1ccc(-c2cc3c(=O)n(CC(=O)N4CCN(C)CC4)ncn3n2)cc1	none
O=C(Nc1c(C(=O)N2CCOCC2)cnn1-c1ccccc1)c1cccc(F)c1	none (no result: KCNQ2 pot)
O=C(CCn1c(=O)oc2ccccc21)Nc1cccc(Br)c1	none (no result: KCNQ2 pot)
CCOC(=O)c1c(S(=O)(=O)NCC(=O)Nc2ccc(F)cc2)c(C)n(C)c1C	none (no result: KCNQ2 pot)
Cc1ccc(S(=O)(=O)Oc2ccc(/C=C3/N=C(c4ccccc4)OC3=O)cc2)cc1	KCNQ2 inh -7.4
COc1ccc(NC(=O)Cn2ncn3nc(-c4ccc(OC)cc4)cc3c2=O)cc1	none
CCOc1ccccc1NC(=O)c1cc(CC(C)C)oc1C	KCNQ2 inh -6.2
O=S(=O)(c1ccc(Oc2ccc(Cl)cc2)c(S(=O)(=O)N2CCCCC2)c1)N1CCCCC1	KCNQ2 inh -7.2
COc1cc2c(cc1OC)C(CSc1ccccc1C(=O)O)=NC(C)(C)C2	none (no result: KCNQ2 pot)
CCOc1ccccc1Nc1ccnc2cc(Cl)ccc12	none
Fc1ccc(-c2nnc(Cc3ccc(Cl)cc3)o2)cc1	none (no result: KCNQ2 pot)
CCC(C(=O)NCc1ccco1)N(C(=O)CNS(=O)(=O)c1ccccc1)c1ccc(OC)cc1 (stereo not drawn)	KCNQ2 inh -5.8
CC(C)CCn1nnnc1CN1CCN(C(c2ccccc2)c2ccccc2)CC1	KCNQ2 inh -5.7
COc1ccc(C(=O)CC(c2ccccc2)C2C(=O)CCCC2=O)cc1 (stereo not drawn)	none
CCCCCNC(=O)CCc1ccccc1	none
CCOC(=O)C1=C(CN2CCN(CCC#N)CC2)NC(=O)NC1c1ccc2c(c1)OCO2 (stereo not drawn)	none (no result: KCNQ2 pot)
COC(=O)[C@@H](Cc1c[nH]c2ccccc12)NC(=O)c1ccc2c(c1)OCO2	none (no result: KCNQ2 pot)
Cn1ccnc1SCC(=O)c1cccc(C(F)(F)F)c1	none (no result: KCNQ2 pot)
CC1(C)CN2C(=S)N(c3ccccc3)C(c3ccccc3)N2C1 (stereo not drawn)	KCNQ2 inh -5.6
Cc1c(C(=O)NCCSCc2cccc(C(F)(F)F)c2)cnn1-c1ccc(F)cc1	none (no result: KCNQ2 pot)
COc1ccccc1OCc1cc(C(=O)NCc2ccc(N3CCCC3=O)cc2)no1	none (no result: KCNQ2 pot)
CCN(CC)C(=O)Oc1ccc(Br)cc1C(=O)Nc1ccc(F)cc1F	none (no result: KCNQ2 pot)
CCn1c(C(=O)OC)cc2c1ccn2-c1ccc(F)cc1	none (no result: KCNQ2 pot)
c1ccc(C(c2nnnn2C2CCCC2)N2CCN(c3nc4ccccc4s3)CC2)cc1 (stereo not drawn)	none (no result: KCNQ2 pot)
Cn1cnnc1SCCC(=O)Nc1ccc(Cl)cc1	none
COc1ccc2oc(C(=O)N3CCN(c4ncccn4)CC3)c(C)c2c1	none
COC(=O)C1=CN(c2ccc(OC)cc2)C=C(C(=O)OC)C1c1ccc([N+](=O)[O-])cc1	KCNQ2 inh -5.6
CC(=O)/C=C(\C)Nc1ccccc1O	none (no result: KCNQ2 pot)
CCCCNC(=O)CCC(=O)N1CCN(C(c2ccccc2)c2ccccc2)CC1	none
CCOC(=O)Cn1c(=O)c(F)cn(Cc2ccc(OC)c([N+](=O)[O-])c2)c1=O	none
Cc1ccc2c(c1)-c1ncc(C(=O)c3cc(Br)ccc3O)cc1CO2	KCNQ2 inh -7.4
C=CCn1c(SCC)nc2sc3c(c2c1=O)CCc1ccccc1-3	none (no result: KCNQ2 pot)
O=c1cc2c(=O)oc3cc(O)c(O)oc3c2c(O)c1O	none (no result: KCNQ2 pot)
CCCCOC(=O)c1ccc(NC(=S)NC(=O)c2c(Br)c(C)nn2C)cc1	KCNQ2 pot 9.6
Cc1cc(Cl)ccc1OCC(=O)NC(=S)Nc1ccccc1N1CCOCC1	none (no result: KCNQ2 pot)
CC(=O)N(CCP(=O)(c1ccccc1)c1ccccc1)Cc1ccco1	none (no result: KCNQ2 pot)
COc1ccccc1-c1cc(C(=O)NC2CCN(C)CC2)c2ccc(Cl)c(C)c2n1	KCNQ2 inh -5.8
Cc1ccc(/C([O-])=C(/C(=S)NCc2ccc3c(c2)OCO3)[n+]2ccc(N(C)C)cc2)c(C)c1	none (no result: KCNQ2 pot)
CS(=O)(=O)N(CC(=O)N1CCN(C(c2ccccc2)c2ccccc2)CC1)C1CCCCC1	none
COc1ccc2nc(C)c3c(c2c1)OC(C(C)(Cl)Br)C3 (stereo not drawn)	none (no result: KCNQ2 pot)
CCOC(=O)c1c(NC(=O)CSc2nnnn2CC)sc(C)c1C	none (no result: KCNQ2 pot)
Cc1ccc(SCCC(=O)NCCSCc2ccccc2C)cc1	KCNQ2 inh -7.8
Cc1ccc(S(=O)(=O)NCc2ccccc2C)cc1	none (no result: KCNQ2 pot)
COc1ccccc1CNC(=O)COC(=O)CSc1ccc(Cl)cc1	none (no result: KCNQ2 pot)
COc1cccc(C(=O)NN/C(C)=C/C(=O)C(F)(F)C(F)(F)C(F)(F)F)c1	KCNQ2 pot 8.5
CC1=Nc2ccccc2/C1=C/c1nc(-c2ccc(C)s2)oc1O	none (no result: KCNQ2 pot)
CC(C)CC1(C(=O)NCCc2c[nH]c3ccccc23)C=CCN1C(=O)c1ccccc1 (stereo not drawn)	KCNQ2 inh -6.4
COC(=O)CCC(=O)NC(=S)Nc1ccc(S(=O)(=O)Nc2cc(OC)nc(OC)n2)cc1	KCNQ2 inh -6.38
CC(=O)SC(C[N+](=O)[O-])c1cn(C(C)=O)c2ccccc12 (stereo not drawn)	KCNQ2 inh -5.57
COc1cc(/C=C(/C(=O)c2cccs2)c2nc3ccccc3[nH]2)ccc1O	KCNQ2 inh -7.63
Nc1nc(SCC(=O)Nc2ccc(Oc3ccccc3)cc2)n[nH]1	none
CCn1c(C)c(C)c2cc(C(=O)N3CCc4ccccc4C3)ccc21	KCNQ2 inh -6
O=C(C1CC2C=CC1C2)N1CCN(c2ccccc2)CC1 (stereo not drawn)	none (no result: KCNQ2 pot)
COc1cccc(-n2nnnc2S(C)(=O)=O)c1	KCNQ2 inh -7.8
C/C(CCC(C)C)=N\Nc1cc(C)c2ccccc2n1	KCNQ2 inh -8.3
CCC(=O)Nc1nc2ccccc2n1CCN1CCOCC1	none (no result: KCNQ2 pot)
CCOc1cc(/C=N/Nc2nc(N3CCCC3)nc(N3CCCC3)n2)ccc1O	KCNQ2 inh -8.3
Cc1ccc2c(c1)/C(=C/c1ccc(F)cc1)C(=O)N2	none
O=C(O)C(Cc1c[nH]c2ccccc12)NS(=O)(=O)c1ccc(Cl)cc1 (stereo not drawn)	KCNQ2 inh -7.32
COc1ccc(Br)cc1-c1noc(-c2ccccc2)n1	none (no result: KCNQ2 pot)
Cn1c(C(O)C(O)c2ccccc2)nc2ccccc21 (stereo not drawn)	none
COc1cc(C(CC(=O)Nc2cccc(C)n2)N2Cc3ccccc3C2=O)cc(OC)c1OC (stereo not drawn)	none
O=S(=O)(c1ccc(F)cc1)N1CCN(Cc2ccccn2)CC1	none
Cc1cccc(OCC(=O)Nc2ccccc2N2CCN(C(=O)C(C)C)CC2)c1C	KCNQ2 inh -5.8
O=C1NC2(CCCCCCC2)C(=O)N1Cc1ccc(F)cc1	none (no result: KCNQ2 pot)
O=C(Cc1ccc(Br)cc1)Nc1ccc(S(=O)(=O)Nc2ncccn2)cc1	none (no result: KCNQ2 pot)
Cc1ccc(C(=O)NCC(=O)OC(C)C(=O)NCCC2=CCCCC2)cc1C (stereo not drawn)	none
COc1cccc(C(=O)NCC2(c3ccccc3)CCCC2)c1OC	KCNQ2 inh -5.9
CCC1=NN(C(=O)c2ccc(Br)cc2)C(O)(c2ccccc2)C1 (stereo not drawn)	KCNQ2 pot 6.04
COc1ccc(NC(=O)c2oc3ccccc3c2C)cn1	none (no result: KCNQ2 pot)
